Laboratory results from PubChem BioAssay AID493194 (Broad Institute, 2011).
Entries with a potency or affinity are not part of this list. Records with an inconclusive call do not appear. Active and inactive are the calls of the source.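 How the source made its calls: active means a valid curve of falling signal whose half-effect concentration is at most ten times the top tested dose; inconclusive means flat curve at 30 to 70% inhibition, or poor fit; inactive means signal rise, flat within 30%, or potency beyond limit.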

molecular target: Scavenger receptor class B member 1 (Mus musculus) (UniProt Q61009); assay: mouse SR-BI DiI-HDL uptake blockers – ldlA[mSR-BI] cells, fluorescence, cherry pick, dose response (AID 493194); settings: CHO ldlA[mSR-BI] DiI-HDL uptake fluorescence, 3 h; series mostly up to 35 µM; activity change, negative = inhibition: at the top concentration;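 further: CHO cells lacking LDL receptor and overexpressing mouse SR-BI; cellular uptake of fluorescently labeled HDL measured as cell fluorescence; 0% = median of neutral control wells and -100% = median of positive control wells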
Sequence (Q61009 whole entry, looked up): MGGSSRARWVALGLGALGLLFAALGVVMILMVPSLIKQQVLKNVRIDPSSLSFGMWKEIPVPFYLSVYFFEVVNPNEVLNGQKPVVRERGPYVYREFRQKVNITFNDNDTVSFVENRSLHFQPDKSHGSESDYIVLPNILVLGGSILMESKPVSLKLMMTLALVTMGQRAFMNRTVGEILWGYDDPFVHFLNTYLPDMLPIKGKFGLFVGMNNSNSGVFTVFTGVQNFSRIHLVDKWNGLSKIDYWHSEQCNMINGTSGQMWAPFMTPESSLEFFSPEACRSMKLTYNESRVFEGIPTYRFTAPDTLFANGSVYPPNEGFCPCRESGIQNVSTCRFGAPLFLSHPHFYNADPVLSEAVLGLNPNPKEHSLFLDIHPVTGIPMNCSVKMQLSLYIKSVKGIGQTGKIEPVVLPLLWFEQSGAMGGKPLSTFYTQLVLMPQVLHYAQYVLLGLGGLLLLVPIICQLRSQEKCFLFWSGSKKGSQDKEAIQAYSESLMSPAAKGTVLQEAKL

Activity change, negative = inhibition, inactive:
COc1cc(C(=S)N2CCCC2)ccc1OC(=O)c1ccc(Cl)cc1[N+](=O)[O-] -29.2%
COC(=O)C1=CN(c2ccc(F)c(F)c2)C=C(C(=O)OC)C1c1ccc([N+](=O)[O-])cc1 -33.5%
CCN(CC)C(=O)c1cccc(NC(=O)c2cc(C3CC3)nc3c2cnn3C(C)C)c1 -26.8%
CCOC(=O)Nc1nc(-c2ccccc2)c(C(=O)c2ccccc2)s1 -13.9%
COc1ccc(S(=O)(=O)N2CCC(C(=O)NN3CCCCC3)CC2)cc1OC 4.12%
O=C(NC1CCCC1)C(c1c[nH]c2ccccc12)N(C(=O)Cn1nnc(-c2ccc(Cl)cc2)n1)c1ccccc1 (stereo unspecified) 47.2%
O=C(CN1CCN(CC(=O)Nc2ccc3c(c2)OC2(CCCCC2)O3)CC1)Nc1cccc(F)c1 2.55%
O=C(Nc1cccc(-c2cn3c(n2)SCC3)c1)c1ccc2ccccc2n1 47.3%
O=C(NCCn1cc(SCc2ccccc2)c2ccccc21)c1c(F)cccc1F -20%
Cc1ccccc1C(=O)Nc1cc(NC(=O)c2ccccc2C)cc(C(=O)O)c1 30.6%
Fc1ccc(-c2cc(-c3cccs3)cc(-c3ccccc3)n2)cc1 37.5%
CN(Cc1cc(Cl)cc(Cl)c1O)Cc1c(O)ccc2ccccc12 135%
COCCOC(=O)c1[nH]c2c(c1C)C(=O)CC(c1ccco1)C2 (stereo unspecified) -33.1%
Cn1c(CCN2CCN(c3ccccn3)CC2)nc2cc(NS(=O)(=O)c3ccc(Cl)cc3)ccc21 -2.37%
COC(=O)c1c(C)[nH]c(C(=O)C(C)OC(=O)C2CC(=O)N(c3ccc(C)cc3)C2)c1C (stereo unspecified) -23.5%
CC(=O)Nc1ccc(S(=O)(=O)Nc2cc(C)c(-n3nc4ccccc4n3)cc2O)cc1 28.9%
